Screens from PubChem BioAssay.
A selection: hits, their analogues and other compounds. The true share with any hit is near 3.9%.
3CLpro inhibitor – SARS-CoV 3CLpro protease inhibition | inhibition, % at 6 µM | P0C6X7 | actives 0.14% (n = 290,000) | recombinant SARS-CoV 3CLpro, quenched FRET peptide cleavage; in the data active = inhibition above about 12%
Anthrax LF inh2 – blocks Bacillus anthracis lethal factor protease. AID 588501. multiplex microsphere protease cleavage assay, LF. inhibition, % at 10 µM. actives 0.12% (n = 360,000); note: plate controls were buffer without enzyme for full effect and enzyme alone for no effect
Target sequence (P15917 whole entry, looked up): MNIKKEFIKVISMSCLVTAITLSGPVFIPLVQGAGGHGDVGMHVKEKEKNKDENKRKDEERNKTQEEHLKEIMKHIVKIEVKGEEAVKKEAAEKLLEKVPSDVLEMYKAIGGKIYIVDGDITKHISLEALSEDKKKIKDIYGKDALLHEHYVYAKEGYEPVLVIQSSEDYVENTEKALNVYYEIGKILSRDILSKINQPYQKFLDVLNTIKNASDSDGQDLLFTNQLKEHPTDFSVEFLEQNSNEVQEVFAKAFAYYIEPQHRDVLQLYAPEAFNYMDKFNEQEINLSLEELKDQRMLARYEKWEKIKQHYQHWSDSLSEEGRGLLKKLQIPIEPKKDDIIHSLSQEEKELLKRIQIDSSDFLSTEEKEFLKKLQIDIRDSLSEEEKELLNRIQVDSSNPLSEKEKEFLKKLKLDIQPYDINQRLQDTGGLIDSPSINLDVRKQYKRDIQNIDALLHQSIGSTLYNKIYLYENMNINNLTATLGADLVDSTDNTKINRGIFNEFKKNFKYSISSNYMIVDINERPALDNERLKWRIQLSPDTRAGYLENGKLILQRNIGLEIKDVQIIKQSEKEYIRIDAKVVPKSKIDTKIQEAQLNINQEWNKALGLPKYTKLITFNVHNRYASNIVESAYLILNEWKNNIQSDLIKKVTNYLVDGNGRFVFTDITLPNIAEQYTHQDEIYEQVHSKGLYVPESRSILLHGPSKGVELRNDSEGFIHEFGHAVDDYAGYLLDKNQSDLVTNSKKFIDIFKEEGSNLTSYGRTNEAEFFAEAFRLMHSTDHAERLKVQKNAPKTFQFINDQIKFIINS
BoNT-F LC inh – blocks Botulinum neurotoxin F light chain protease; Multiplex microsphere protease cleavage assay, flow cytometry; AID 588497; actives 0.22% (n = 360,000); inhibition, % at 10 µM; in the data active = inhibition above about 35%, passing the limit was not always enough; inconclusive = no clear call, values can overlap the other calls; note: plate controls were buffer without enzyme for full effect and enzyme alone for no effect
Bead autofluor – flagged as autofluorescent in microsphere protease counterscreen. actives 3.1% (n = 360,000). fluorescence intensity (no concentration beside the values). compound autofluorescence counterscreen, microsphere flow cytometry; active compounds read high; in the data active = fluorescence intensity above about 16000; inconclusive = no clear call, values can overlap the other calls
BoNT A protease – blocks Botulinum neurotoxin A light chain protease; multiplex microsphere protease substrate cleavage, flow cytometry; inhibition, % at 10 µM; actives 0.17% (n = 360,000); AID 588499; note: plate controls were buffer without enzyme for full effect and enzyme alone for no effect
CCHF vOTU inh – blocks the CCHF virus ovarian tumor domain protease | CCHFV vOTU protease, Pep-AMC fluorescence | inhibition, % at 11.5 µM | actives 0.55% (n = 370,000) | AID 651958; in the data active = inhibition above about 30%; note: 0% = vehicle wells with enzyme and 100% = no enzyme wells
* hit, by the source's call; ? = inconclusive; / = no result shown. Cut-off read from the data, not from the text of the source, unless noted: active = inhibition above about 30%; inconclusive = no clear call, values can overlap the other calls; inactive = below that.

SMILES	3CLpro inhibitor	Anthrax LF inh2	BoNT-F LC inh	Bead autofluor	BoNT A protease	CCHF vOTU inh
CC(C)C(=O)NC(C)C(c1cccs1)N1CCN(C)CC1 (centres undefined)	-2.8	-3.4	-3.1	23161*	-3.4	-7.9
CS(=O)(=O)N1CCN(c2ccc([N+](=O)[O-])c(N3CCOCC3)c2)CC1	1.1	/	/	/	/	13.1
Cc1ccc(C(=O)C2CCN(CC(=O)Nc3ccc(N(C)C)cc3)CC2)cc1	-1.4	-0.8	-4.7	21202*	?	19.7
CCOC(=O)/C(=N\Nc1cc(C(F)(F)F)ccc1Cl)N(CC)CC	3.6	-8.4	-3.2	20400*	0.2	4.5
O=C(NC(=O)c1cccc(OC(F)(F)C(F)F)c1)OC1CCS(=O)(=O)C1 (centres undefined)	-0.8	1.4	0.8	24101*	-0.4	12.6
c1ccc(Oc2ncnc3sccc23)cc1	3.7	-1.5	1.9	3990	0.0	-14.7
Cc1ccc2c(c1)N(CC(=O)N(Cc1ccc3c(c1)OCO3)CC1CCCO1)C(=O)C(C)O2 (centres undefined)	6.9	0.7	-3.4	23947*	-0.2	10.2
Cc1ccc(NC(=O)N2CCC(C(=O)NCCC3=CCCCC3)CC2)cc1	2.9	-3.4	-3.2	16684*	-0.4	-2.0
C=CCn1c(C)cc(C(=O)CSc2nc3ccccc3[nH]2)c1C	-0.5	-3.1	0.8	23335*	?	-3.8
O=S1(=O)c2ccccc2-c2c(nnn2Cc2ccccc2)CN1C1CC1	/	/	/	/	/	-0.3
COc1ccc(-n2c(SCC(=O)Nc3ccccc3-c3ccccc3)nnc2-c2ccco2)cc1	/	/	/	/	/	-1.9
Cc1cc(C)nc(N2CCC(C(=O)Nc3nnc(C)s3)CC2)n1	2.0	-12.5	2.1	18862*	?	-8.5
COC(=O)C1=C(C)N(Cc2ccccc2C(F)(F)F)C(=NCc2ccccc2)NC1CCc1ccccc1 (centres undefined)	/	/	/	/	/	29.4
COc1cc(NC(=O)CSCc2cnn(-c3ccccc3)c2-n2cccc2)cc(OC)c1	6.6	-9.6	1.2	3064	-1.3	-0.6
CCCCN1C(=O)NC(NS(=O)(=O)c2ccc(N)cc2)(C(F)(F)F)C1=O (centres undefined)	-0.7	-6.4	1.5	19835*	1.9	3.7
COC(=O)c1cccc(NC(=O)c2nn(C(C)C)c(=O)c3ccccc23)c1	1.0	-0.9	-3.5	17352*	?	0.5
O=C(COC(=O)CCc1ccccc1)Nc1ncc(Cl)cc1Cl	1.2	-0.7	-1.2	16931*	-1.3	-11.3
Cn1c(CN2CCCCC2)nc2cc(NC(=O)c3ccccc3)ccc21	0.1	3.7	1.2	22188*	1.8	-3.1
COc1ccccc1CNC(=O)CCN1C(=O)COc2ccc(C)cc21	1.0	-0.3	5.1	21217*	?	-1.5
CC1=NOC2(C1)N(C)c1ccccc1C2(C)C (centres undefined)	4.2	-3.7	1.3	10777	0.6	-8.0
CC1(c2nnnn2Cc2ccccc2)CN(S(C)(=O)=O)CC(=O)N1Cc1cccs1 (centres undefined)	/	/	/	/	/	4.9
O=C1C2C3C=CC(C3=C(c3ccccc3)c3ccccc3)C2C(=O)N1CCO (centres undefined)	-0.3	-1.3	-0.4	16812*	-0.8	11.1
CCc1cccc(Oc2nn[nH]n2)c1	-1.7	0.3	-3.6	24949*	-2.6	/
COc1ccc(NS(=O)(=O)c2ccc(C(=O)N3CCN(c4ccc(F)cc4)CC3)cc2)cc1	/	-11.5	2.0	3810	-0.4	9.3
CCOC(=O)c1c(-c2ccccc2)oc2ccc(O)cc12	2.0	3.4	8.0	4127	2.6	-0.9
SMILES	3CLpro inhibitor	Anthrax LF inh2	BoNT-F LC inh	Bead autofluor	BoNT A protease	CCHF vOTU inh
COC(=O)CN1C(=S)N(c2ccc(OC)cc2)C(=O)/C1=C/c1cccs1	4.4	0.7	-2.4	2071	0.9	10.1
COc1ccc(C(=O)NC(=S)NCc2ccc(-c3nc4ccccc4o3)cc2)cc1OC	-5.0	0.7	-4.8	21219*	?	0.7
Cc1ccc(N2C(=O)CC(n3nc(C)cc3C)C2=O)cc1 (centres undefined)	3.0	-0.2	-3.6	16252*	?	-17.6
O=C(c1ccccc1Cl)N1CCN(c2ccccn2)CC1	2.4	-3.3	3.7	3893	-0.7	-0.3
COc1ccc(-c2c(C)nn(-c3ccccc3)c2N)cc1OC	-3.8	-3.2	-4.2	8940	-0.6	-7.3
CCCOC(=O)Nc1nnc(CCC)s1	1.9	2.0	10.0	21272*	7.0	-1.1
CC(C)CNC(=S)NNC(=O)c1ccc2c(c1)OCO2	0.4	-7.4	-5.5	17145*	-5.2	-4.2
C(=N\Nc1nc(-c2ccccc2)cs1)/c1cccnc1	-2.4	-5.9	-9.9	23863*	-4.9	-2.6
COc1cc(-n2c(C)nc3cc(C(=O)N4CC(C)CC(C)C4)ccc32)cc(OC)c1OC (centres undefined)	/	/	/	/	/	10.9
CCOCCCNC(=O)c1c(C)c(C(=O)OCC)n(C)c1C	4.4	-8.0	8.0	18479*	?	2.0
CCOc1ccc(C(=O)N2CCC(C(=O)c3ccc4c(c3)OCCO4)CC2)cc1	7.1	0.7	-0.2	17361*	0.7	-2.3
CCCCC(=O)Nc1nc(C)c(C(C)=O)s1	3.1	1.0	-6.6	6253	-1.5	1.5
O=c1c2ccccc2n(Cc2ccno2)n1[C@@H](Cc1ccccc1)Cn1cc(-c2ccc(-c3ccccc3)cc2)nn1	/	/	/	/	/	-0.9
COc1ccc(OC)c(C(=O)COC(=O)c2c(OC)cccc2OC)c1	-4.2	-4.4	7.2	3562	0.4	6.9
Cc1nc(NCCN2CCOCC2)c2nnn(Cc3ccccc3Cl)c2n1	-4.8	-5.6	2.0	9888	0.4	-8.4
Cn1c(CSCc2ccc(Cl)cc2)nnc1SCC(=O)Nc1nccs1	4.2	0.5	-1.0	16354*	0.4	-3.0
CC1CCC/C(=C\Nc2ccc3c(c2)OCO3)C1=O (centres undefined)	-1.2	-6.0	-10.8	22454*	0.0	5.0
CCCNC(=O)CCn1nc(-c2ccc(C)cc2)c2ccccc2c1=O	-3.6	5.9	13.4	3718	0.5	11.8
COc1ccccc1N1CCN(S(=O)(=O)c2ccccc2)CC1	-10.8	-8.0	2.5	19619*	3.0	-7.8
Cc1cc(S(=O)(=O)NCC(C)C)ccc1OCC(=O)N1CCOCC1	-1.4	6.2	?	3940	1.6	2.7
S=C(Nc1ccc(Br)cc1)N1CCN(c2ccccn2)CC1	3.9	2.7	?	4682	-5.2	-10.7
COC(=O)C1=C(C)N(Cc2ccc(C(F)(F)F)cc2)C(=NCC2CC2)NC1c1cccc(Cl)c1 (centres undefined)	/	/	/	/	/	20.1
CC(C)[N+]1=C2C=CC=CC=C2SC12C([N+](=O)[O-])=CC(=[N+]([O-])[O-])C=C2[N+](=O)[O-] (centres undefined)	0.2	-11.6	?	2794	40.9*	21.8
Cc1cccc(S(=O)(=O)c2c(N)n(/N=C/c3cccnc3)c3nc4ccccc4nc23)c1	4.3	2.5	-1.9	5409	0.4	-9.3
O=C(Nc1ccccc1)Nc1nc2ncccn2c1-c1ccc(F)cc1	/	/	/	/	/	-0.9
Cc1ccccc1-n1nc2c(c1NC(=O)c1c(-c3ccccc3Cl)noc1C)CS(=O)(=O)C2	-0.9	-9.8	-7.0	16862*	-2.5	-1.2
